Rows were chosen to be rich in hits. Some 2.6% of all compounds tested hit in one or more screens of this group.
PHOSPHO1 block – PubChem AID 1565 | recombinant PHOSPHO1, absorbance phosphatase assay | inhibition, % at 13.3 µM | actives 1.1% (n = 290,000); in the data active = inhibition above about 60%
Target sequence (Q8TCT1 whole entry, looked up): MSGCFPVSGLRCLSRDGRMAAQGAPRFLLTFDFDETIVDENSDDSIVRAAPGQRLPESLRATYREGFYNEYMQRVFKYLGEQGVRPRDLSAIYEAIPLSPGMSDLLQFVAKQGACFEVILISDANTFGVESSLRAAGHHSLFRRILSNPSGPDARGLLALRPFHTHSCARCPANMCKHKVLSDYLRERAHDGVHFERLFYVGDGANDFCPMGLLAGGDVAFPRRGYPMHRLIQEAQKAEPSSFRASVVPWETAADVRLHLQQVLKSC
MLLE-PAM2 inh – inhibitors of PABP1 MLLE–PAM2 peptide binding, primary screen, biochemical, fluorescence polarization, FITC-PAM2, GST-MLLE | Polyadenylate-binding protein 1 (Homo sapiens), P11940 | inhibition, % at 20 µM | actives 0.36% (n = 360,000) | AID 588489, 2011; in the data active = inhibition above about 35%, passing the limit was not always enough;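 also: plate controls were DMSO wells with GST-MLLE for no effect and wells lacking GST-MLLE protein for full effect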
APOBEC3A inh – APOBEC3A ssDNA deaminase inhibitors, primary screen, selectivity assay for APOBEC3G inhibitor project, biochemical, FAM/TAMRA oligo cleavage fluorescence | recombinant A3A, FAM/TAMRA ssDNA deamination fluorescence | inhibition, % at 20 µM | actives 0.41% (n = 330,000);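 active = at least 40% inhibition at 20 µM here, with at most 30% in a related deaminase screen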;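 also: plate controls were A3A with DMSO for no effect and wells lacking A3A enzyme for full effect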
PABP polyA inh – PABP poly(A) RNA binding inhibitors, primary screen, biochemical, fluorescence polarization, uHTS | Polyadenylate-binding protein 1 (Homo sapiens), P11940 | actives 1% (n = 290,000) | calls only at 35 µM;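 also: calls also rest on retests at 20 µM and on dose response follow-up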
eIF4H FP inh – human eIF4H binding inhibitors, primary screen, translation initiation inhibitor project, biochemical, uHTS, fluorescence polarization; Eukaryotic translation initiation factor 4H (Homo sapiens), Q15056; eIF4H fluorescence polarization binding assay; inhibition, % at 35 µM; actives 0.94% (n = 290,000); AID 2012, 2009;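 also: calls also rest on retests at 20 µM and on dose response follow-up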
APOBEC3G inh – APOBEC3G DNA deaminase inhibitors, primary screen, biochemical, fluorescence, single-stranded DNA substrate, uHTS; DNA dC->dU-editing enzyme APOBEC-3G (Homo sapiens), Q9HC16; recombinant A3G, ssDNA deamination FAM/TAMRA fluorescence; inhibition, % at 20 µM; actives 0.28% (n = 330,000); AID 493012, 2011;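 active = inhibition of at least 40% at 20 µM, with no more than 30% in the related APOBEC3A deaminase screen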;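 also: plate controls were DMSO wells with A3G for no effect and wells lacking A3G enzyme for full effect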
Starred values were filed as active, the others as inactive. Unless noted, no rule for the calls is given here.

Cc1cccc(N2C(=O)CC(Sc3ccccc3C(=O)O)C2=O)c1 (stereo unspecified) was read as PHOSPHO1 block -11, MLLE-PAM2 inh 24, APOBEC3A inh -2, PABP polyA inh inactive, eIF4H FP inh -2 and APOBEC3G inh -5.
`Clc1ccccc1C1Nc2cccc3cccc(c23)N1` gave PHOSPHO1 block 13, MLLE-PAM2 inh 6, APOBEC3A inh -1, PABP polyA inh inconclusive, eIF4H FP inh inconclusive and APOBEC3G inh -1.
`Cc1cc2nc(-c3cccc(NC(=O)c4ccc(Br)o4)c3)oc2cc1C` gave PHOSPHO1 block 3, MLLE-PAM2 inh 4, APOBEC3A inh -3, PABP polyA inh active, eIF4H FP inh active and APOBEC3G inh -6.
CCc1cc(=O)oc2cc(C)cc(OCC(=O)NCc3cccnc3)c12 was read as PHOSPHO1 block -2, MLLE-PAM2 inh 9, APOBEC3A inh -4, PABP polyA inh inactive, eIF4H FP inh 79* and APOBEC3G inh -6.
COc1ccc(CNC(=O)Nc2nc(C(N)Cc3ccc(Cl)cc3)cs2)cc1 (stereo unspecified) was read as MLLE-PAM2 inh 4.
C/C(CC(=O)Nc1ccc([N+](=O)[O-])cc1)=N\NC(=O)c1ccccc1O was read as PHOSPHO1 block 34, MLLE-PAM2 inh -14, APOBEC3A inh -9, PABP polyA inh inactive, eIF4H FP inh 82* and APOBEC3G inh -6.
`COc1cccc2cc(-c3ccnc(=S)[nH]3)oc12` gave PHOSPHO1 block 0, APOBEC3A inh -2, PABP polyA inh inactive, eIF4H FP inh -1 and APOBEC3G inh -4.
`O=c1c2cc3c(cc2[nH]c(=S)n1Cc1ccco1)OCO3` gave PHOSPHO1 block 78*, MLLE-PAM2 inh -15, APOBEC3A inh -2, PABP polyA inh inactive, eIF4H FP inh -4 and APOBEC3G inh -8.
`NC(=O)c1ccc(N2CCC(C(N)=O)CC2)c([N+](=O)[O-])c1` gave PHOSPHO1 block 28, MLLE-PAM2 inh 4, APOBEC3A inh -1, PABP polyA inh active, eIF4H FP inh 93* and APOBEC3G inh -6.
`COc1cccc(/C=C/C(=O)Nc2cccc(C(C)=O)c2)c1OC` gave PHOSPHO1 block 16, MLLE-PAM2 inh -2, APOBEC3A inh 5, PABP polyA inh inactive, eIF4H FP inh 7 and APOBEC3G inh -9.
Cc1ccc(S(=O)(=O)N(C)C)cc1NC(=O)C(C)OC(=O)C1CCCC1 (stereo unspecified) was read as MLLE-PAM2 inh -8, APOBEC3A inh 2 and APOBEC3G inh -5.
For Oc1ccc(CN2CCCc3ccccc32)c2cccnc12 the results were PHOSPHO1 block 74*, MLLE-PAM2 inh 42*, APOBEC3A inh -1, PABP polyA inh inactive, eIF4H FP inh 17 and APOBEC3G inh 2.
`Fc1ccc(-c2nnc3sc(C4COc5ccccc5O4)nn23)cc1` (stereo unspecified) gave PHOSPHO1 block 43, MLLE-PAM2 inh -10, APOBEC3A inh -4, PABP polyA inh inactive, eIF4H FP inh 23 and APOBEC3G inh -7.
Screening O=C1/C(=C/c2cccnc2)SC(=S)N1c1ccc(O)cc1 returned PHOSPHO1 block 24, MLLE-PAM2 inh 28, APOBEC3A inh -1, PABP polyA inh inactive, eIF4H FP inh -9 and APOBEC3G inh -5.
Screening CCn1c(SCC(=O)NC(=O)Nc2ccc3c(c2)OCCO3)nnc1-c1cccs1 returned PHOSPHO1 block 65*, MLLE-PAM2 inh -18, APOBEC3A inh -2, PABP polyA inh inactive, eIF4H FP inh 0 and APOBEC3G inh -14.
CCN(CC)C(=O)CSc1nc2c(sc(=S)n2-c2ccccc2)c(=O)n1-c1ccccc1OC was read as PHOSPHO1 block 14, MLLE-PAM2 inh 8, APOBEC3A inh -3, PABP polyA inh inactive, eIF4H FP inh -7 and APOBEC3G inh -11.
For CC(C)c1ccc(NC(=O)CCCC(=O)NCCc2ccccc2)cc1 the results were PHOSPHO1 block 14, MLLE-PAM2 inh -5, APOBEC3A inh 1, PABP polyA inh inactive, eIF4H FP inh 0 and APOBEC3G inh -2.
Screening O=C(Nc1ccc(S(=O)(=O)N2CCCC2)cc1)c1cccs1 returned PHOSPHO1 block 60*, MLLE-PAM2 inh -12, APOBEC3A inh 2, PABP polyA inh inactive, eIF4H FP inh -4 and APOBEC3G inh -7.
CC(NC(=O)CNC(=O)c1ccco1)c1ccccc1 (stereo unspecified) was read as PHOSPHO1 block 20, MLLE-PAM2 inh 7, APOBEC3A inh 1, PABP polyA inh inactive, eIF4H FP inh 2 and APOBEC3G inh 3.
Screening O=C(N/N=C\C=C\c1ccco1)c1cncc(Br)c1 returned PHOSPHO1 block 13, MLLE-PAM2 inh -7, APOBEC3A inh 6, PABP polyA inh active, eIF4H FP inh 66* and APOBEC3G inh -2.
For COC(=O)C1CCCN1C(=O)C12CC3CC(CC(C3)C1)C2 (stereo unspecified) the results were PHOSPHO1 block 1, MLLE-PAM2 inh -3, APOBEC3A inh 0, PABP polyA inh inactive, eIF4H FP inh -6 and APOBEC3G inh 2.
COc1ccccc1CP(=O)(c1ccccc1)c1ccccc1 was read as PHOSPHO1 block -11, MLLE-PAM2 inh 11, APOBEC3A inh 6, PABP polyA inh inactive, eIF4H FP inh active and APOBEC3G inh 0.
For COc1ccc(NCC(=O)N/N=C/C=C/c2ccccc2[N+](=O)[O-])cc1 the results were PHOSPHO1 block 6, MLLE-PAM2 inh 12, APOBEC3A inh 2, PABP polyA inh active, eIF4H FP inh -2 and APOBEC3G inh -5.
For CCOC(=O)C1CCN(C(c2cc3ccc(C)cc3[nH]c2=O)c2nnnn2C2CCCCC2)CC1 (stereo unspecified) the results were PHOSPHO1 block 92*, MLLE-PAM2 inh -28, APOBEC3A inh -4, PABP polyA inh inactive, eIF4H FP inh -4 and APOBEC3G inh -7.
For CC(/C=N/n1c(-c2ccco2)n[nH]c1=S)=C\c1ccccc1 the results were PHOSPHO1 block 32, MLLE-PAM2 inh -48, APOBEC3A inh 0, PABP polyA inh inactive, eIF4H FP inh 0 and APOBEC3G inh 12.
Screening COc1cc(/C=C/C(=O)OCC(=O)Nc2ccc(S(N)(=O)=O)cc2)ccc1O returned PHOSPHO1 block 40, MLLE-PAM2 inh -19, APOBEC3A inh 11, PABP polyA inh active, eIF4H FP inh 52* and APOBEC3G inh 14.
`COC(=O)Cn1c(O)c(N=NC(=O)CNC(=O)c2ccncc2)c2ccccc21` gave PHOSPHO1 block 64*, MLLE-PAM2 inh 4, APOBEC3A inh 1 and APOBEC3G inh -1.

Compound activity deposited in PubChem BioAssay by Sanford-Burnham Center for Chemical Genomics.
